Among the data in PubChem BioAssay (EPA / NIEHS) are outcome and AC50 values, retold here.

Structures are written as SMILES. Active and inactive are the calls of the source. How the source made its calls: active means hit-call score of the fitted dose curve at least 0.9, where 1 is the maximum; inactive means score below 0.9.

Common to all, as to settings: mRNA level, 48 h; actives raise or lower the signal
Read-out in assay [1]: Cytochrome P450 7A1 (Homo sapiens) (UniProt P22680)
As to the kind of experiment: LTEA_HepaRG_CYP7A1: Life Technologies and Expression Analysis (LTEA) Assay for Cytochrome P450 7A1 (CYP7A1) using HepaRG (AID 2283496). The procedure, abridged: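 HepaRG cells plated 48 h, then switched to serum-free induction medium and exposed in duplicate for 48 h to 8-point half-log series from 100 uM in 0.5% DMSO. CYP7A1 mRNA by qRT-PCR (TaqMan), normalized to ACTB/GAPDH/POLR2A; bidirectional fit versus DMSO.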

Read-out in assay [2]: Glutathione S-Transferase (GSTA2), GSTA2 (gene 2939)
In words: LTEA_HepaRG_GSTA2: Life Technologies and Expression Analysis (LTEA) Assay for Glutathione S-Transferase (GSTA2) using HepaRG (AID 2283497). In short, it runs like this:
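Human HepaRG cells, plated 48 h, then exposed in serum-free induction medium for 48 h to eight half-log concentrations up to 100 uM in 0.5% DMSO, duplicate. GSTA2 mRNA by qRT-PCR, normalized to ACTB/GAPDH/POLR2A; bidirectional fit versus DMSO.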

Read-out in assay [3]: Glutamate-cysteine ligase catalytic (GCLC), GCLC (gene 2729)
In words: LTEA_HepaRG_GCLC: Life Technologies and Expression Analysis (LTEA) Assay for Glutamate-cysteine ligase catalytic (GCLC) using HepaRG (AID 2283498). The procedure, abridged:
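Differentiated human HepaRG cells, plated 48 h then switched to serum-free induction medium, were exposed in duplicate for 48 h to 8 half-log concentrations topping at 100 uM in 0.5% DMSO. GCLC mRNA was quantified by qRT-PCR against ACTB, GAPDH and POLR2A.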

Read-out in assay [4]: growth arrest and DNA damage 45 (GADD45G), GADD45G (gene 10912)
As to the kind of experiment: LTEA_HepaRG_GADD45G: Life Technologies and Expression Analysis (LTEA) Assay for growth arrest and DNA damage 45 (GADD45G) using HepaRG (AID 2283499). The procedure, abridged:
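Differentiated human HepaRG cells in serum-free induction medium were exposed for 48 h to 8 half-log concentrations up to 100 uM in 0.5% DMSO, in duplicate. GADD45G mRNA was measured by TaqMan qRT-PCR, normalised to ACTB, GAPDH and POLR2A, and fitted bidirectionally against DMSO.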

Read-out in assay [5]: Glutamate-cysteine ligase regulatory (GCLM), GCLM (gene 2730)
In words: LTEA_HepaRG_GCLM: Life Technologies and Expression Analysis (LTEA) Assay for Glutamate-cysteine ligase regulatory (GCLM) using HepaRG (AID 2283500). The procedure, abridged: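 Differentiated HepaRG cells exposed 48 h in serum-free induction medium to eight half-log concentrations up to 100 uM (0.5% DMSO). GCLM mRNA by TaqMan qRT-PCR, normalized to ACTB, GAPDH and POLR2A; bidirectional fit versus DMSO.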

Read-out in assay [6]: Heat shock 70 kDa protein 1 (HSPA1A), gene 3303
As to the kind of experiment: LTEA_HepaRG_HSPA1A: Life Technologies and Expression Analysis (LTEA) Assay for Heat shock 70 kDa protein 1 (HSPA1A) using HepaRG (AID 2283502). In short, it runs like this:
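Human HepaRG cells in serum-free induction medium were exposed in duplicate for 48 h to 8 half-log concentrations, highest 100 uM, in 0.5% DMSO. HSPA1A mRNA read by TaqMan qRT-PCR, normalized to ACTB, GAPDH, POLR2A, fitted bidirectionally against DMSO.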

Read-out in assay [7]: Hypoxia-inducible factor 1-alpha (Homo sapiens) (UniProt Q16665)
As to the kind of experiment: LTEA_HepaRG_HIF1A: Life Technologies and Expression Analysis (LTEA) Assay for Hypoxia-inducible factor 1 (HIF1A) Trancription factor using HepaRG (AID 2283503). In short, it runs like this: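 Differentiated HepaRG cells in serum-free induction medium exposed 48 h, in duplicate, to 8-point half-log series from 100 uM in 0.5% DMSO. HIF1A mRNA measured by TaqMan qRT-PCR, normalized to ACTB/GAPDH/POLR2A, fitted bidirectionally versus DMSO.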

Read-out in assay [8]: 3-Hydroxy-3-Methylglutaryl-CoA Synthase 2 (HMGCS2), HMGCS2 (gene 3158)
As to the kind of experiment: LTEA_HepaRG_HMGCS2: Life Technologies and Expression Analysis (LTEA) Assay for 3-Hydroxy-3-Methylglutaryl-CoA Synthase 2 (HMGCS2) using HepaRG (AID 2283504). The procedure, abridged: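 Differentiated human HepaRG cells were exposed in duplicate for 48 h in serum-free induction medium to eight concentrations (top 100 uM, half-log steps, 0.5% DMSO). HMGCS2 mRNA was quantified by TaqMan qRT-PCR, normalised to ACTB, GAPDH and POLR2A, then fitted bidirectionally against DMSO.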

Read-out in another assay: HGF (gene 3082)
In words: LTEA_HepaRG_HGF: Life Technologies and Expression Analysis (LTEA) Assay for Hepatocyte Growth Facto (HGF) using HepaRG (AID 2283505). In short, it runs like this: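 Differentiated human HepaRG cells in serum-free induction medium were exposed in duplicate for 48 h to eight concentrations (top 100 uM, half-log steps, 0.5% DMSO). HGF mRNA was quantified by qRT-PCR, normalized to ACTB, GAPDH and POLR2A.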

Read-out in assay [9]: Insulin Like Growth Factor 1 (IGF1), IGF1 (gene 3479)
As to the kind of experiment: LTEA_HepaRG_IGF1: Life Technologies and Expression Analysis (LTEA) Assay for Insulin Like Growth Factor 1 (IGF1) using HepaRG (AID 2283506). The procedure, abridged: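 Differentiated HepaRG cells in serum-free induction medium, exposed 48 h in duplicate to 8 half-log concentrations up to 100 uM in 0.5% DMSO. IGF1 mRNA by Fluidigm qRT-PCR, normalised to ACTB, GAPDH and POLR2A.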

Read-out in assay [10]: Intercellular Adhesion Molecule 1 (ICAM1), ICAM1 (gene 3383)
As to the kind of experiment: LTEA_HepaRG_ICAM1: Life Technologies and Expression Analysis (LTEA) Assay for Intercellular Adhesion Molecule 1 (ICAM1) using HepaRG (AID 2283507). In short, it runs like this: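 Differentiated HepaRG cells in serum-free induction medium were exposed in duplicate for 48 h to eight half-log concentrations up to 100 uM in 0.5% DMSO. Transcript levels were measured by qRT-PCR normalized to ACTB, GAPDH and POLR2A; bidirectional fits relative to DMSO.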

Read-out in assay [11]: Insulin-like growth factor-binding protein 1 (IGFBP1), IGFBP1 (gene 3484)
As to the kind of experiment: LTEA_HepaRG_IGFBP1: Life Technologies and Expression Analysis (LTEA) Assay for Insulin-like growth factor-binding protein 1 (IGFBP1) using HepaRG (AID 2283508). The procedure, abridged:
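Differentiated human HepaRG cells in serum-free induction medium were exposed in duplicate for 48 h to eight concentrations, top 100 uM with half-log dilutions, in 0.5% DMSO. Transcript levels came from qRT-PCR normalised to ACTB, GAPDH and POLR2A, fitted bidirectionally against DMSO.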

Read-out in assay [12]: Interleukin 6 (IL6), IL6 (gene 3569)
In words: LTEA_HepaRG_IL6: Life Technologies and Expression Analysis (LTEA) Assay for Interleukin 6 (IL6) using HepaRG (AID 2283509). The procedure, abridged:
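Differentiated human HepaRG cells, plated 48 h then switched to serum-free induction medium, were exposed in duplicate for 48 h to eight half-log concentrations up to 100 uM in 0.5% DMSO. IL6 mRNA measured by qRT-PCR, normalized to ACTB/GAPDH/POLR2A.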

Read-out in assay [13]: Interleukin 6 Receptor (IL6R), IL6R (gene 3570)
In words: LTEA_HepaRG_IL6R: Life Technologies and Expression Analysis (LTEA) Assay for Interleukin 6 Receptor (IL6R) using HepaRG (AID 2283510). The procedure, abridged: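 Differentiated HepaRG cells, plated 48 h, then exposed in duplicate for 48 h in serum-free induction medium to 8 half-log concentrations (top 100 uM, 0.5% DMSO). IL6R mRNA measured by TaqMan qRT-PCR, normalized to ACTB/GAPDH/POLR2A; bidirectional fit vs DMSO.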

Read-out in assay [14]: Potassium channel subfamily K member 1 (KCNK1), KCNK1 (gene 3775)
As to the kind of experiment: LTEA_HepaRG_KCNK1: Life Technologies and Expression Analysis (LTEA) Assay for Potassium channel subfamily K member 1 (KCNK1) using HepaRG (AID 2283511). The procedure, abridged:
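Differentiated human HepaRG cells in serum-free induction medium were exposed in duplicate for 48 h to 8 half-log concentrations up to 100 uM in 0.5% DMSO. KCNK1 mRNA was measured by TaqMan qRT-PCR, normalized to ACTB, GAPDH and POLR2A, and fitted bidirectionally versus DMSO.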

Read-out in assay [15]: Keratin 19 (KRT19), KRT19 (gene 3880)
In words: LTEA_HepaRG_KRT19: Life Technologies and Expression Analysis (LTEA) Assay for Keratin 19 (KRT19) using HepaRG (AID 2283512). In short, it runs like this:
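Differentiated human HepaRG cells, plated 48 h, were exposed in duplicate for 48 h in serum-free induction medium to eight half-log concentrations up to 100 uM in 0.5% DMSO. KRT19 mRNA was quantified by qRT-PCR, normalized to ACTB, GAPDH and POLR2A, and fitted bidirectionally versus DMSO.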

Read-out in assay [16]: JUN Transcription Factor, JUN (gene 3725)
As to the kind of experiment: LTEA_HepaRG_JUN: Life Technologies and Expression Analysis (LTEA) Assay for JUN Transcription Factor using HepaRG (AID 2283513). The procedure, abridged:
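HepaRG cells, 48 h post-plating, exposed 48 h in serum-free induction medium to 8-point half-log series (top 100 uM, 0.5% DMSO), duplicate; mRNA by qRT-PCR (TaqMan, Fluidigm), normalized to ACTB/GAPDH/POLR2A; bidirectional fit vs DMSO.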

Read-out in assay [17]: Lipoprotein lipase (LPL), LPL (gene 4023)
In words: LTEA_HepaRG_LPL: Life Technologies and Expression Analysis (LTEA) Assay for Lipoprotein lipase (LPL) using HepaRG (AID 2283515). In short, it runs like this: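 Differentiated human HepaRG cells in serum-free induction medium were exposed in duplicate for 48 h to eight half-log concentrations (top 100 uM) in 0.5% DMSO. LPL mRNA was quantified by TaqMan qRT-PCR, normalized to ACTB, GAPDH and POLR2A.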

Read-out in assay [18]: Lipase C (LIPC), LIPC (gene 3990)
As to the kind of experiment: LTEA_HepaRG_LIPC: Life Technologies and Expression Analysis (LTEA) Assay for Lipase C (LIPC) using HepaRG (AID 2283514). In short, it runs like this:
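Differentiated human HepaRG cells in serum-free induction medium were exposed in duplicate for 48 h to eight concentrations (top 100 uM, half-log steps, 0.5% DMSO). LIPC mRNA was quantified by TaqMan qRT-PCR, normalized to ACTB, GAPDH and POLR2A, with bidirectional fitting versus DMSO.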

Hypoxia-inducible factor 1-alpha (Homo sapiens), sequence (Q16665 whole entry, looked up): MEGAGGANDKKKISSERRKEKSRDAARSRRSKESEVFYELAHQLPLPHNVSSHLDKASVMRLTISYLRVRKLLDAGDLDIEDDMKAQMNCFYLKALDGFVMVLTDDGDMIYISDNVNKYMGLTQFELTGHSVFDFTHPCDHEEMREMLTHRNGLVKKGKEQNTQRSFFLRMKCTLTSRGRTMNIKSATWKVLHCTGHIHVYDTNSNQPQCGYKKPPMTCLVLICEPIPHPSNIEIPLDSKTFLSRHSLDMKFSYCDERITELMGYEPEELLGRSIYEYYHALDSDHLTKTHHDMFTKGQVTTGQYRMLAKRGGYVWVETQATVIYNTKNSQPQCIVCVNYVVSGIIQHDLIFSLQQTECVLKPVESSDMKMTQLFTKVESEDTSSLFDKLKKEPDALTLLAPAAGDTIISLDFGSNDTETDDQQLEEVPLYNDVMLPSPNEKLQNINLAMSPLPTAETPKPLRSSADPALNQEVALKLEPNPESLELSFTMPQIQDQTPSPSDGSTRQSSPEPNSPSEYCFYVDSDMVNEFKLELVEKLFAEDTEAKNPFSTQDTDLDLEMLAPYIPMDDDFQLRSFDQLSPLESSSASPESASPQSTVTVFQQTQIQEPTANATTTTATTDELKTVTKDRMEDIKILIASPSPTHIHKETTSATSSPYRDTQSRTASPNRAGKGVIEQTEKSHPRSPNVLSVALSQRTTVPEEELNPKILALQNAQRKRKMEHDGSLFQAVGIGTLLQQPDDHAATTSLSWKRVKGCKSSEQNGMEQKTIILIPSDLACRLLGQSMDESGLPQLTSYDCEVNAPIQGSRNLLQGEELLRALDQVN

What is called AC50 is the concentration giving half of the maximal activity seen. As to `CON=C(C(=O)OC)c1ccccc1CON=C(C)c1cccc(C(F)(F)F)c1`, the molecule was called inactive in [1], in [2], in [3], in [4], in assay [5] and in assay [6]. Further, the call (in [7]; in assay [8]; with HGF (gene 3082); in [10]; in assay [11]; in assay [12]) was inactive. In addition, the call in [13], in assay [14], in [15], in assay [16] and in [17] was inactive. The AC50 in [9] is 50 µM (active).

For the molecule `FC(F)C(F)(F)OCC(Cn1cncn1)c1ccc(Cl)cc1Cl` (stereo not given), the AC50 is 44.6 µM (active) in assay [1]; 38.7 µM (active) in assay [2]; 11.1 µM (active) in assay [4]; 13 µM (active) in assay [5]; 83.4 µM (active) in [6]; 76.4 µM (active) in assay [7]. Further, the half-maximal activity concentration (AC50) in [8] was 39.5 µM (active); with HGF (gene 3082), 87.2 µM (active); in [9] it was 33.4 µM (active); in assay [10], 31.9 µM (active); in assay [11] it was 31.4 µM (active); in assay [12] it was 78.5 µM (active). For the same molecule, the AC50 in assay [14] was 66.8 µM (active); in [18] it was 49.8 µM (active); in [17] it was 31.3 µM (active). The outcome in assay [3], in assay [13], in [15] and in [16] was inactive.

As for `CCNc1nc(Cl)nc(NC(C)(C)C#N)n1`, the result in assay [1], in assay [2], in [3], in [4], in assay [5] and in [6] was inactive. Besides, the molecule was called inactive (in [7]; in assay [8]; with HGF (gene 3082); in assay [9]; in assay [10]; in assay [11]). Also, the molecule was called inactive in [12], in assay [13], in assay [14], in assay [16], in [18] and in assay [17].
